Source: PubChem BioAssay (several laboratories)
CYP2C9 inhib: inhibitors of human CYP2C9. P11712. CYP2C9 Supersomes, luciferin-H conversion, luminescence. inhibition, % at 5 µM. actives 20% (n = 96,000). AID 777;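 active = blocking of liver enzyme CYP2C9 beyond about 50% at 5 µM, limit read from the data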
Plk1 PBD FP: blocks phosphopeptide binding to human Plk1 polo box domain; actives 0.13% (n = 97,000); AID 693; inhibition, %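 (tested at about 20 µM)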; Plk1 PBD phosphopeptide binding, fluorescence polarization; in the data active = inhibition above about 34%, passing the limit was not always enough
Target sequence (P53350 whole entry, looked up, the tested form may be a part): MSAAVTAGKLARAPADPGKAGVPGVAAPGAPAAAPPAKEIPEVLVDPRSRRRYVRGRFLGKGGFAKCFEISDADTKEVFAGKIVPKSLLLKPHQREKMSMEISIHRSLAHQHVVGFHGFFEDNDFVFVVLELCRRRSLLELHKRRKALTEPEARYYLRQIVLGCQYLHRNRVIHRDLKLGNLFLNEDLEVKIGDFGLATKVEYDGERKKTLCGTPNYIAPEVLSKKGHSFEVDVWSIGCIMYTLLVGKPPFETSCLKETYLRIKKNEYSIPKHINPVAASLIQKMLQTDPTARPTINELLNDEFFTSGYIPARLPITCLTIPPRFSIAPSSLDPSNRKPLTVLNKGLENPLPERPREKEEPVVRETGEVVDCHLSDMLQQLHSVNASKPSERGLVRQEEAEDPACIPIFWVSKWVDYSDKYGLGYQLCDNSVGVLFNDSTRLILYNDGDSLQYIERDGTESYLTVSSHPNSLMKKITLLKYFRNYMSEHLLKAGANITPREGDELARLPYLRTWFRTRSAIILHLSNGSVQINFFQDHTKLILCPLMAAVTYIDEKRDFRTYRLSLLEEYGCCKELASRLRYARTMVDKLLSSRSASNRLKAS
CYP2C19 activ: cytochrome P450 2C19 (human) activation | P33261 | recombinant CYP2C19, luciferin-H EGE luminescence; active compounds read high; 0 = fully inhibited enzyme, 1 = untreated enzyme | activation factor at 5 µM | 96,000 tested, under 10 active | AID 1025;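 active = activation factor of at least 2 at 5 µM in the primary screen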
CYP2C19 inh: inhibitors of human CYP2C19 | actives 21% (n = 96,000) | CYP2C19 Supersomes, luciferin-H EGE luminescence, 30 min | inhibition, % at 5 µM | P33261;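 active = CYP2C19 inhibition above a set limit at 5 µM in the primary screen, cut at about 50% in these data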
CYP2C9 activ: activators of human CYP2C9; P11712; actives 1.4% (n = 96,000); activation factor at 5 µM; recombinant CYP2C9, luciferin-H conversion, luminescence; active compounds read high; factor 1 = untreated enzyme, 0 = blocked;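 active = activation factor of 2 or more for CYP2C9 at a 5 µM dose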
PLK1 kinase inh: blocks human PLK1 kinase activity | actives 0.53% (n = 97,000) | inhibition, % at 10 µM | recombinant PLK1 kinase, TR-FRET peptide phosphorylation | AID 619;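 active = inhibition of 50% or more in the single-concentration screen; inactive = inhibition below 50%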
A number is an active result; 0 = inactive; - = no result shown. Compounds with a hit are over-represented: about 28% of the library has one in this group of screens.

SMILES	CYP2C9 inhib	Plk1 PBD FP	CYP2C19 activ	CYP2C19 inh	CYP2C9 activ	PLK1 kinase inh
O=C1CCCc2oc3ccc(O)cc3c21	-	0	-	-	-	0
Cc1ccc(S(=O)(=O)/N=C2/C=C(C3C(=O)CC(C)(C)CC3=O)C(=O)c3ccccc32)cc1	62.3	0	0	0	0	0
O=C(NNC(=O)c1ccccc1Br)c1cccc(Cl)c1	0	0	0	0	3.1	0
O=C(c1ccccc1C(=O)N1CCN(c2ccccc2)CC1)N1CCN(c2ccccc2)CC1	70	0	0	0	0	0
CC(C)(NO)/C(=N/O)c1cccs1	0	0	0	0	0	0
CC1=C(C(=O)OCC2CCCO2)C(c2ccc(C)o2)C2=C(CC(c3ccc(N(C)C)cc3)CC2=O)N1 (stereo not given)	54	0	0	56	0	0
O=C(NC(NC(=S)Nc1ccccc1C(=O)O)C(Cl)(Cl)Cl)c1cccc([N+](=O)[O-])c1 (stereo not given)	70.6	0	0	0	0	0
CCOC(=O)C(C)Sc1ccc2nnc(-c3ccc(F)cc3)n2n1 (stereo not given)	0	0	0	0	0	0
Cc1ccc(Cn2cccc(NC(=O)NCc3ccccc3)c2=O)cc1	0	0	0	0	0	0
CC1(C)CC(NC(=O)C23CCC(C)(C(=O)C2)C3(C)C)CC(C)(C)N1 (stereo not given)	60.1	0	0	0	0	0
CN1CCN(C(=O)C2CCC(CNS(=O)(=O)c3cccc4cccnc34)CC2)CC1 (stereo not given)	0	0	0	0	0	0
Cc1nc(C(=O)Nc2cccc(Cl)c2Cl)nn1-c1cc(OC(C)C)c(Cl)cc1Cl	82	0	0	0	0	0
O=C(N/N=C/c1ccc(Sc2nc3ccccc3s2)c([N+](=O)[O-])c1)c1ccccn1	0	0	0	0	0	0
COCCNC(=O)C1c2ccccc2C(=O)N(CCOC)C1c1ccc(F)cc1 (stereo not given)	0	0	0	0	0	0
Cc1ccc(C)c(C2=CSC3=NS(=O)(=O)CCN23)c1	0	0	0	0	0	0
Cc1cccc(SCc2noc(C(=O)NC(C)C)c2C(=O)O)c1	55	0	0	0	0	0
Cc1cc(=O)n2[nH]c(=O)c(N=Nc3ccccc3)c2[nH]1	0	0	0	0	0	0
COc1ccc(-n2ccnc2SCC(=O)Nc2ccccc2)cc1	60	0	0	60	0	0
Cc1csc(NC(=O)c2cccs2)n1	54	0	0	94	0	0
O=S1(=O)CCC(N=Cc2cc(Br)ccc2O)C1 (stereo not given)	0	0	0	0	0	0
O=C(COc1ccc(Cl)cc1)Nc1ccccc1C(=O)NCc1ccco1	0	0	0	0	0	0
COC(=O)c1cccc(NC(=O)c2ccc3c(c2)C(=O)N(CC2CCCO2)C3=O)c1 (stereo not given)	0	0	0	0	0	0
CC1CCN(c2oc(-c3cccc4ccccc34)nc2C#N)CC1	-	0	-	-	-	0
COc1ccc(/C=N/OCc2nc3c4c(ncn3n2)Oc2ccc3ccccc3c2C4c2ccccc2)cc1 (stereo not given)	0	0	0	69	0	0
CN(C)/C=C(\C(=O)c1ccc(Cl)cc1)c1nnnn1-c1ccc(Cl)cc1	-	0	-	-	-	0
SMILES	CYP2C9 inhib	Plk1 PBD FP	CYP2C19 activ	CYP2C19 inh	CYP2C9 activ	PLK1 kinase inh
CCCCN(Cc1ccccc1)C(=O)C1CCN(S(=O)(=O)c2c(C)noc2C)CC1	0	0	0	0	0	0
Cn1c(SCC(=O)N2CCc3ccccc32)nnc1C1CC1	0	0	0	76.2	0	0
COc1ccc(-c2nnn(CC(=O)N(C3CCCCC3)C(C)C(=O)NC3CCCC3)n2)cc1OC (stereo not given)	68	0	0	83	0	0
COc1ccc(-c2nnc(-c3ccc(N)cc3)o2)cc1	77	0	0	0	0	0
CC(=O)c1ccc(N2CCN(C(=O)C3CCN(S(=O)(=O)Cc4ccccc4)CC3)CC2)cc1	67	0	0	0	0	0
COc1ccc(-c2nnc(SCC(=O)N3CCCC(C)C3)o2)c(OC)c1 (stereo not given)	0	0	0	71	0	0
COc1cc(-c2nnc(SCC(=O)N(Cc3ccccc3)C(C)(C)C)o2)cc(OC)c1OC	0	0	0	85	0	0
CCSc1nnc(NC(=O)C(Cc2ccccc2)n2cccc2)s1 (stereo not given)	0	0	0	0	0	0
Cc1ccc(-c2noc(CSc3nnc(Cc4ccccc4)n3-c3ccc(Cl)cc3)n2)cc1	84	0	0	84	0	0
CC1(C)Cc2c(sc3nc4n(c(=O)c23)CCC4)CO1	0	-	0	0	0	-
Cc1nc2sc(C(c3ccc(Cl)cc3)N3CCN(c4ccccc4F)CC3)c(O)n2n1 (stereo not given)	0	0	0	67	0	0
CC1CCc2sc3ncnc(N4CCOCC4)c3c2C1 (stereo not given)	60.7	0	0	95.5	0	0
CCN(CC)C(=O)C1CCCN(c2ccc([N+](=O)[O-])cc2/C=N/NC(=O)c2cccc(Br)c2)C1 (stereo not given)	85	0	0	52	0	0
COc1ccc(CNC(=O)C2CC(=O)N(c3ccc(OCC(=O)N4C(C)CCCC4C)cc3)C2)cc1 (stereo not given)	61	0	0	0	0	0
O=S(=O)(C=C(c1ccccc1)c1ccccc1)c1ccccc1	0	0	0	65.9	0	0
COc1ccc(NC(C)=O)cc1NC(=O)CN1CCN(C(=O)c2ccco2)CC1	0	0	0	0	0	0
Cc1cc(C(=O)OCC(=O)NC(C)C)c(C)o1	0	0	0	0	0	0
COc1cccc(-c2nc(CS(=O)(=O)CC(=O)NC3CCCc4ccccc43)c(C)o2)c1 (stereo not given)	0	0	0	0	0	0
Cc1ccc(C(c2nnnn2Cc2ccccc2)N2CCN(Cc3ccccc3)CC2)cc1 (stereo not given)	-	0	-	-	-	0
Oc1ccc2ccccc2c1N=Nc1ccccn1	67.1	0	0	0	0	0
COC(=O)c1cc(NC(=O)CN2CCOCC2)cc(C(=O)OC)c1	0	0	0	0	0	0
CC(=O)Nc1nc(SCc2ccc(Cl)cc2Cl)n[nH]1	0	0	0	0	0	0
CCOc1ccc(N(CC)S(=O)(=O)c2ccc3c(c2)oc(=O)n3C)cc1	-	0	-	-	-	0
O=C(Nc1ccccc1)NC1(C(=O)N2CCN(C(=O)c3ccco3)CC2)CCCCC1	0	0	0	0	0	0
Cc1nc(NCC2CCCO2)nc2c1C(=O)CC(C)(C)C2 (stereo not given)	0	0	0	0	0	0
CCCCC(CCC(=O)Nc1ccc(C(=O)OC)cc1)C(=O)O (stereo not given)	-	0	-	-	-	0
O=C(Cc1c[nH]c2ccccc12)N1CCc2ccccc21	77.3	0	0	91.6	0	0
CCc1nc(SCC(=O)NCCc2ccccc2)n[nH]1	0	0	0	56.1	0	0
Cc1cc(C)cc(N2CC(c3nc4ccccc4n3C)CC2=O)c1 (stereo not given)	0	0	0	0	0	58
c1csc(Cc2nn3c(-c4ccncc4)nnc3s2)c1	80.0	-	0	98.3	0	-
